TWEAK Fn14 block: TWEAK-Fn14 signaling inhibition | 360,000 compounds, 2% hits | TWEAK-stimulated Fn14 reporter cells, luciferase luminescence, 8 h | AID 1159606 | inhibition, % at 10 µM; in the data active means inhibition above about 50%
Peg3 promoter: reduces Peg3 promoter-driven luciferase expression in HeLa | HeLa PEG-Prom luciferase reporter, luminescence, overnight | AID 588405 | 360,000 compounds, 1.7% hits | inhibition, % at 20 µM;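 active means inhibition of at least 50% at 20 µM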
TROY NFkB inh: inhibitors of TROY-dependent NF-kB signaling. Q293 LMP1-TROYcd NF-kB luciferase reporter, 4 h. inhibition, % at 10 µM. 360,000 compounds, 0.98% hits. AID 1347056;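 active means compounds whose plate-normalised and pattern-corrected inhibition of the luciferase reporter signal at the single screening dose is 50% or more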
HIF-2a inh: inhibitors of HIF-2a; inhibition, % at 18.8 µM; 786-0 RCC cells HIF-2a reporter, luciferase luminescence, overnight; 360,000 compounds, 0.72% hits;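 active means inhibition of the luminescence signal of 40% or more relative to plate controls, in a single-dose primary screen at 18.75 µM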
CF NFkB block: cystic fibrosis NF-kB activation inhibition. 360,000 compounds, 0.86% hits. AID 588850. inhibition, % at 5 µM. KKLEB NF-kB-GFP reporter, PAF-induced, GFP fluorescence overnight;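 active means at least 50% inhibition at 5 µM, scaled per plate between neutral and stimulator controls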;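 further: PAF is a Pseudomonas aeruginosa culture filtrate used as stimulus; plate controls were PAF-stimulated DMSO wells for no effect and unstimulated DMSO wells for full effect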
KKLEB cytotox: reduces viability of KKLEB cystic fibrosis airway cells; activity change (cytotoxicity), % at 5 µM; AID 602141; 360,000 compounds, 0.36% hits; KKLEB CF airway cells viability, ATPlite luminescence, overnight; stronger effect = lower value; cells stimulated with P. aeruginosa culture filtrate;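 active means corrected activity change at or below -50% at 5 µM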
An asterisk follows results filed as active; i = inactive; x = no result given; ! = not confirmed by another sample. In the library only some 4% were active in any assay of this set; here they are far more common.

SMILES | TWEAK Fn14 block | Peg3 promoter | TROY NFkB inh | HIF-2a inh | CF NFkB block | KKLEB cytotox
Cc1c(-c2cccc(Cl)c2)nc2ccccc2c1C(=O)OCC(=O)Nc1ccc2c(c1)OCO2 | 52.4* | 49.0 | 26.7 | -30.2 | -25.9 | 4.7
Cc1cccc(C)c1-n1nnnc1C1c2ccccc2C(=O)N1CCCn1ccnc1 (stereo not given) | -4.4 | x | -21.6 | -1.8 | x | x
COc1c(Cl)cc(Cl)cc1/C=N/NC(=O)c1nnn(-c2nonc2N)c1CN1CCC(C)CC1 | -13.3 | -0.1 | -9.3 | 9.6 | 8.5 | 15.3
c1ccc(-c2nnc(N3CCN(c4ccccn4)CC3)c3ccccc23)cc1 | 20.7 | 36.6 | 25.6 | 6.2 | 28.9 | -5.6
CC(Sc1nnc(-c2cccnc2)n1N)C(=O)Nc1ccc2c(c1)OCCO2 (stereo not given) | 1.9 | 9.5 | 13.7 | 8.8 | -25.7 | 20.9
COC(=O)c1ccccc1-c1c2ccc(=N)cc-2oc2cc(N)ccc12 | 53.0* | 17.8 | 17.5 | 6.3 | i | -21.5
CCOC(=O)COc1ccccc1/C=N/O | 6.4 | -102.8 | -1.4 | 16.5 | 1.1 | -3.9
CCCCN1C(=O)/C(=C/C=C2\Oc3ccccc3N2CC)SC1=S | 4.6 | -1.4 | 27.8 | -17.3 | -113.6 | -9.5
Cc1ccc(/C(N)=N/OC(=O)c2ccc(C)cc2Cl)cc1 | 84.7* | -84.3 | 74.7* | -65.3 | -6.7 | -63.6*
Cc1ccc2nsnc2c1S(=O)(=O)N(Cc1cc2cccc(C)c2[nH]c1=O)CC1CCCO1 (stereo not given) | 16.9 | 84.1* | 15.5 | 6.2 | 34.7 | -20.2
Cc1cc(C)cc(Nc2ncc3c(n2)CCCC3=O)c1 | 71.1* | -48.8 | 16.4 | -43.1 | -11.0 | 6.5
N#C/C(=C\c1cc2ccccc2nc1N1CCOCC1)C(=O)Nc1ccc(N2CCOCC2)cc1 | 23.3 | 46.7 | 57.7* | 6.8 | 11.4 | -2.8
C[C@]12C=CC(=O)C=C1CC[C@@H]1[C@@H]2[C@@H](O)C[C@@]2(C)[C@H]1CC[C@]2(O)C(=O)COC(=O)CCC(=O)NCCc1ccc(O)cc1 | -3.5 | -22.9 | 1.0 | 13.3 | 80.3* | 34.3
CCCc1cc(=O)[nH]c(Nc2ccc3c(c2)OCCO3)n1 | 58.0* | -11.7 | 41.2 | -14.3 | 0.6 | 8.0
CN1C(=O)/C(=C\c2ccccc2F)Sc2ccc(C(=O)NC3CCN(Cc4ccccc4)CC3)cc21 | 42.9 | 58.3* | 26.4 | 16.6 | 26.6 | -18.0
CC(C)CC(N)c1csc(NC(=O)Nc2ccccc2Cc2ccccc2)n1 (stereo not given) | -11.6 | 85.6* | 5.7 | -2.8 | -1.7 | -9.2
CCc1ccc(/C(C)=N/NC(=O)CNC(=O)/C=C/c2ccco2)cc1 | 65.7* | -4.3 | 1.4 | 13.9 | -17.6 | -1.2
COc1cc(/C=C(\NC(C)=O)C(=O)N2CCCCC2)ccc1OC(C)=O | -3.8 | 8.6 | 7.3 | 13.3 | -8.1 | 8.3
COc1cccc(CNC(=O)[C@@H]2CCCN2C(=O)[C@H]2CCCCN2C(=O)OC(C)(C)C)c1 | 2.0 | x | -12.0 | -5.3 | x | x
COc1cc(SC)ccc1C(=O)Nc1ccc(C)cc1 | 14.1 | -250.4 | -17.2 | -230.2 | 3.3 | -31.1
COc1ccc(-c2nnc3ccc(SCC(=O)Nc4nc5ccc(C)cc5s4)nn23)cc1OC | 98.4* | -0.8 | 87.4* | 8.4 | 0.3 | -1.6
COc1ccc(-n2c(C)cc(C(=O)CCl)c2C)cc1 | 4.5 | 101.1* | 11.4 | 40.2* | 0.0 | -17.0
COc1cccc(C=NNC(=O)C(C)SC(C)C(=O)NN=Cc2cccc(OC)c2)c1 (stereo not given) | -3.9 | 6.4 | -4.3 | 2.8 | 4.8 | -4.7
COc1ccc(-c2nsc3c(N4CCN(S(=O)(=O)c5ccccc5F)CC4)ncnc23)cc1 | -23.7 | -8.6 | -24.1 | -6.0 | 4.6 | -2.4
Cc1ccccc1C(=O)Nc1c(C(=O)N(CCN(C)C)Cc2ccco2)oc2ccccc12 | -11.8 | 14.6 | -7.9 | 11.9 | 1.6 | 2.6
SMILES | TWEAK Fn14 block | Peg3 promoter | TROY NFkB inh | HIF-2a inh | CF NFkB block | KKLEB cytotox
Cc1ccc(/C=C2\SC(=S)N(CCCC(=O)N3CCOCC3)C2=O)cc1 | -1.9 | 3.7 | 8.8 | 57.9* | 4.1 | -8.7
CN(C)CCCN1c2ccccc2Sc2ccc(Cl)cc21 | -4.9 | 75.4*! | -9.8 | -0.8 | -1.0 | -16.3
CC(C)=CCc1c(O)c(CC=C(C)C)c2c(c1O)C(=O)CC(c1ccc(O)cc1)O2 (stereo not given) | 8.7 | 5.6 | 2.9 | -34.0 | 26.8 | -8.4
COCCCn1nnnc1SCC(=O)Nc1nc2ccccc2s1 | 2.2 | 2.2 | 81.3* | -5.4 | 5.0 | -1.7
COc1cc(/C=C2\SC(=S)N(CCC(=O)NC3CCCC3)C2=O)cc(OC)c1OC | -4.7 | 37.6 | 15.5 | 7.1 | 6.5 | -5.7
CC[N+](C)(CC)CCC(c1ccccc1)C1CCCCC1 (stereo not given) | 13.8 | 13.9 | 20.6 | 19.7 | -9.3 | 2.9
O=C(NCCn1cc(SCc2ccc(F)cc2)c2ccccc21)c1c(F)cccc1F | 38.4 | 13.6 | 27.1 | -22.7 | -4.7 | 1.4
CC(=O)N1CCC(C(=O)Nc2ccc(S(=O)(=O)N3CCCCC3)cc2)CC1 | 8.9 | 11.4 | -8.7 | 17.8 | -8.9 | 9.8
CCCCNC(=O)C1(C)CCN1C(=O)c1cc(-c2cccs2)oc1C (stereo not given) | 78.5* | 33.5 | 37.2 | 29.3 | 26.1 | -19.3
COc1ccc2c(c1)c(=O)oc1c(C)c(OCc3cc(C(=O)O)oc3C)ccc12 | 79.2* | -26.8 | 22.7 | -20.5 | -14.5 | 13.5
COC(=O)c1sccc1NC(=O)Nc1ccc(C)cc1 | -7.1 | -67.8 | -23.2 | -143.5 | -2.7 | 10.9
COc1cccc(CN2CCC2(C)C(=O)Nc2ccc3c(c2)OCO3)c1F (stereo not given) | -43.6 | -10.4 | -12.9 | -22.8 | 18.9 | -14.4
CSc1ncccc1C(=O)NNC(=O)c1ccc(NS(=O)(=O)c2cccs2)cc1 | -2.8 | 5.3 | 2.4 | -7.4 | -4.8 | 1.6
Cc1ccc(-c2nc3cc(N)ccc3o2)cc1Br | 25.2 | -302.8 | -0.1 | -125.7 | -4.0 | 4.0
